Experimental findings from PMC11006913 are described below.

Changes are numbered by the printed parent chain.

What all share (assay): PBM; 200 nM protein, PBS
Settings in all cases: dsDNA, one strand shown

Experiment [1] has as its target CRX (Homo sapiens, UniProt O43186 26-111).
Experiment [2] addresses CRX (Homo sapiens, UniProt O43186 26-111, E42D).
Experiment [3] deals with MSX2 (Homo sapiens, UniProt P35548 130-214, R199I).
In experiment [4] the target is ALX1 (Homo sapiens, UniProt Q15699 118-204, L144V).
Sequence of ALX1 (Homo sapiens, UniProt Q15699 118-204, L144V) (Q15699 118-204 L144V): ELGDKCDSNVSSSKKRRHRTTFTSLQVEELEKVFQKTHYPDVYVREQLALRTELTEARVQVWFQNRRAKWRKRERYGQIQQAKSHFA
In experiment [5] the target is ALX1 (Homo sapiens, UniProt Q15699 118-204, L144R).
Sequence of ALX1 (Homo sapiens, UniProt Q15699 118-204, L144R) (Q15699 118-204 L144R): as the sequence (Q15699 118-204 L144V) above, with V27R counted along it
In experiment [6] the target is MSX2 (Homo sapiens, UniProt P35548 130-214).
Sequence of MSX2 (Homo sapiens, UniProt P35548 130-214) (P35548 130-214): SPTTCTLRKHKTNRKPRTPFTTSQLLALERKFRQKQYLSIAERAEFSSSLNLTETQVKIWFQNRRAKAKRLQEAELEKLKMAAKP
Experiment [7] concerns the target VAX1 (Homo sapiens, UniProt Q5SQQ9 86-172).
In experiment [8] the target is MSX2 (Homo sapiens, UniProt P35548 130-214, F161Y).
Sequence of MSX2 (Homo sapiens, UniProt P35548 130-214, F161Y) (P35548 130-214 F161Y): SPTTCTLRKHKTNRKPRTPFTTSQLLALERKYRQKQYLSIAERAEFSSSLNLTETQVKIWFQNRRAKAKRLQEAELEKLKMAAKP
For experiment [9], the target named is VAX1 (Homo sapiens, UniProt Q5SQQ9 86-172, T142I).
Sequence of VAX1 (Homo sapiens, UniProt Q5SQQ9 86-172, T142I) (Q5SQQ9 86-172 T142I): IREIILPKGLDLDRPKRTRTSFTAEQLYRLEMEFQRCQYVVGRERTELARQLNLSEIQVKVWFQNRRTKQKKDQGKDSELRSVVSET
Experiment [10] concerns the target CRX (Homo sapiens, UniProt O43186 26-111, R41L).
Experiment [11] addresses ALX1 (Homo sapiens, UniProt Q15699 118-204).
In experiment [12] the target is VAX1 (Homo sapiens, UniProt Q5SQQ9 86-172, K157R).
Sequence of VAX1 (Homo sapiens, UniProt Q5SQQ9 86-172, K157R) (Q5SQQ9 86-172 K157R): as the sequence (Q5SQQ9 86-172 T142I) above, with I57T, K72R counted along it
Experiment [13] deals with T1, NKX2-6 (Homo sapiens, UniProt A6NCS4 118-204, R150C).
T1 sequence: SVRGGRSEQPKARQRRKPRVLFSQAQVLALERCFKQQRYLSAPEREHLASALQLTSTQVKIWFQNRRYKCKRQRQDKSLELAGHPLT

In experiment [14] the target is NKX3-2 (Homo sapiens, UniProt P78367 192-278, P234S).
Sequence of NKX3-2 (Homo sapiens, UniProt P78367 192-278, P234S) (P78367 192-278 P234S): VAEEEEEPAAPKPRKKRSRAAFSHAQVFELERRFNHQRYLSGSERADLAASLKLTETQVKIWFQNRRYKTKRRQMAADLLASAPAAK
In experiment [15] the target is NKX3-2 (Homo sapiens, UniProt P78367 192-278).
Sequence of NKX3-2 (Homo sapiens, UniProt P78367 192-278) (P78367 192-278): as the sequence (P78367 192-278 P234S) above, with S43P counted along it
The target in experiment [16] is HOXB6 (Homo sapiens, UniProt P17509 132-218, K202E).
Sequence of HOXB6 (Homo sapiens, UniProt P17509 132-218, K202E) (P17509 132-218 K202E): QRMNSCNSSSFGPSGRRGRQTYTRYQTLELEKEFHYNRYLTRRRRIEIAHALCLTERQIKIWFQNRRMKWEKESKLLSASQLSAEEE
Experiment [17] addresses HOXB6 (Homo sapiens, UniProt P17509 132-218).
For experiment [18], the target named is T2, PAX4 (Homo sapiens, UniProt O43316 9-242).
T2 sequence: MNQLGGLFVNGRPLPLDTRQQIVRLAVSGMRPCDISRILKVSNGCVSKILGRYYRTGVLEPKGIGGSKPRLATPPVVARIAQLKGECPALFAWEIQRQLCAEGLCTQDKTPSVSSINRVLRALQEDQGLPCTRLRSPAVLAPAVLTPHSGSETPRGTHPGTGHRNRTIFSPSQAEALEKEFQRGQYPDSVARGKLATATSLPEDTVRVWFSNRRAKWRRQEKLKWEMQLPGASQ

Experiment [19] has as its target T3, PAX4 (Homo sapiens, UniProt O43316 9-242, F177V).
T3 sequence: T2 sequence with F169V

Experiment [20] has as its target T4, PAX4 (Homo sapiens, UniProt O43316 9-242, F177Y).
T4 sequence: T2 sequence with F169Y

For experiment [21], the target named is T5, PAX4 (Homo sapiens, UniProt O43316 9-242, R227W).
T5 sequence: T2 sequence with R219W

Experiment [22] deals with T6, PAX4 (Homo sapiens, UniProt O43316 9-242, R200K).
T6 sequence: T2 sequence with R192K

The target in the next experiment is PITX2 (Homo sapiens, UniProt Q99697 72-157).
Experiment [23] has as its target PRRX1 (Homo sapiens, UniProt P54821 80-166, F113S).
Experiment [24] has as its target T7, NKX2-6 (Homo sapiens, UniProt A6NCS4 118-204).
T7 sequence: T1 sequence with C33R

In experiment [25] the target is PROP1 (Homo sapiens, UniProt O75360 56-141).
Sequence of PROP1 (Homo sapiens, UniProt O75360 56-141) (O75360 56-141): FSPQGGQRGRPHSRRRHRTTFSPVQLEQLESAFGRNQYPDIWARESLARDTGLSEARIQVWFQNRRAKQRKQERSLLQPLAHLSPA
Experiment [26] concerns the target PROP1 (Homo sapiens, UniProt O75360 56-141, R99H).
Experiment [27] deals with T8, NKX2-6 (Homo sapiens, UniProt A6NCS4 118-204, F151L).
T8 sequence: T1 sequence with C33R, F34L

Experiment [28] deals with PROP1 (Homo sapiens, UniProt O75360 56-141, F88S).
Sequence of PROP1 (Homo sapiens, UniProt O75360 56-141, F88S) (O75360 56-141 F88S): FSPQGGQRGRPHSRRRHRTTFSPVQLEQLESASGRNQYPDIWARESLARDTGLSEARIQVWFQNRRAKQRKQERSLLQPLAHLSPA
In experiment [29] the target is PRRX1 (Homo sapiens, UniProt P54821 80-166).
Sequence of PRRX1 (Homo sapiens, UniProt P54821 80-166) (P54821 80-166): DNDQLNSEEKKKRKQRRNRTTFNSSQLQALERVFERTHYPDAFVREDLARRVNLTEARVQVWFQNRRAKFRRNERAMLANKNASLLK
Experiment [30] addresses ALX4 (Homo sapiens, UniProt Q9H161 200-286).
For experiment [31], the target named is ALX4 (Homo sapiens, UniProt Q9H161 200-286, Q225E).
Sequence of ALX4 (Homo sapiens, UniProt Q9H161 200-286, Q225E) (Q9H161 200-286 Q225E): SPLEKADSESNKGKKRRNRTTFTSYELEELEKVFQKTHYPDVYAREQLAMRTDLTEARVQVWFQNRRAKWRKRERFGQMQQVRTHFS
A further experiment addresses T9, VENTX (Homo sapiens, UniProt O95231 78-163, Y115F).
T9 sequence: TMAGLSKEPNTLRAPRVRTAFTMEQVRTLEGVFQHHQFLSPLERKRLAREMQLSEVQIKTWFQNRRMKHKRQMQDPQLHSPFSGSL

Experiment [32] addresses HOXA2 (Homo sapiens, UniProt O43364 129-215, R185T).
Experiment [33] deals with HOXA2 (Homo sapiens, UniProt O43364 129-215, R185K).
Sequence of HOXA2 (Homo sapiens, UniProt O43364 129-215, R185K) (O43364 129-215 R185K): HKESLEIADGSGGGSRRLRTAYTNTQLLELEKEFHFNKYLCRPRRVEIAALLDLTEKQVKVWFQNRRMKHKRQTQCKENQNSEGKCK
The target of experiment [34] is T10, PAX4 (Homo sapiens, UniProt O43316 9-242, R200Q).
T10 sequence: T2 sequence with R192Q

Sequence of CRX (Homo sapiens, UniProt O43186 26-111) (O43186 26-111): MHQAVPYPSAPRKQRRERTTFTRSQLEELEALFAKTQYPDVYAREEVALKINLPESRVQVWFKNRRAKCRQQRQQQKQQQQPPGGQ
Sequence of CRX (Homo sapiens, UniProt O43186 26-111, R41L) (O43186 26-111 R41L): as the sequence (O43186 26-111) above, with R16L counted along it
Sequence of CRX (Homo sapiens, UniProt O43186 26-111, E42D) (O43186 26-111 E42D): as the sequence (O43186 26-111) above, with E17D counted along it
Sequence of VAX1 (Homo sapiens, UniProt Q5SQQ9 86-172) (Q5SQQ9 86-172): as the sequence (Q5SQQ9 86-172 T142I) above, with I57T counted along it
Sequence of ALX1 (Homo sapiens, UniProt Q15699 118-204) (Q15699 118-204): as the sequence (Q15699 118-204 L144V) above, with V27L counted along it
Sequence of PROP1 (Homo sapiens, UniProt O75360 56-141, R99H) (O75360 56-141 R99H): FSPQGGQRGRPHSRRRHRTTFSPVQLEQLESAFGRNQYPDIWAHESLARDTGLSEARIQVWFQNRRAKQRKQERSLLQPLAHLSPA
Sequence of MSX2 (Homo sapiens, UniProt P35548 130-214, R199I) (P35548 130-214 R199I): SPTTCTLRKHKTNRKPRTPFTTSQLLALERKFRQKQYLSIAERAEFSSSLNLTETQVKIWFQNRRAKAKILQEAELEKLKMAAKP
Sequence of HOXB6 (Homo sapiens, UniProt P17509 132-218) (P17509 132-218): as the sequence (P17509 132-218 K202E) above, with E71K counted along it
Sequence of ALX4 (Homo sapiens, UniProt Q9H161 200-286) (Q9H161 200-286): as the sequence (Q9H161 200-286 Q225E) above, with E26Q counted along it
Sequence of HOXA2 (Homo sapiens, UniProt O43364 129-215, R185T) (O43364 129-215 R185T): as the sequence (O43364 129-215 R185K) above, with K57T counted along it
Sequence of PRRX1 (Homo sapiens, UniProt P54821 80-166, F113S) (P54821 80-166 F113S): as the sequence (P54821 80-166) above, with F34S counted along it

Take CGCTCGCC: the binding signal is 7.99 upbm affinity estimate (log intensity, higher = more binding, comparable within an allelic series) with CRX [1]; 8.05 upbm affinity estimate (log intensity, higher = more binding, comparable within an allelic series) in the experiment with CRX [2]; 9.42 upbm affinity estimate (log intensity, higher = more binding, comparable within an allelic series) with MSX2 [3]; 6.31 upbm affinity estimate (log intensity, higher = more binding, comparable within an allelic series) with ALX1 [4]; 6.41 upbm affinity estimate (log intensity, higher = more binding, comparable within an allelic series) with ALX1 [5]; 9.46 upbm affinity estimate (log intensity, higher = more binding, comparable within an allelic series) in the experiment with MSX2 [6]. The binding signal was 6.87 upbm affinity estimate (log intensity, higher = more binding, comparable within an allelic series) in the experiment with VAX1 [7]; 9.5 upbm affinity estimate (log intensity, higher = more binding, comparable within an allelic series) with MSX2 [8]; 7.1 upbm affinity estimate (log intensity, higher = more binding, comparable within an allelic series) with VAX1 [9]; 8.16 upbm affinity estimate (log intensity, higher = more binding, comparable within an allelic series) in the experiment with CRX [10]; 6.39 upbm affinity estimate (log intensity, higher = more binding, comparable within an allelic series) with ALX1 [11]; 7.05 upbm affinity estimate (log intensity, higher = more binding, comparable within an allelic series) in the experiment with VAX1 [12].

For the sequence GACGCGCC, the binding signal in the experiment with CRX [1] is 8.22 upbm affinity estimate (log intensity, higher = more binding, comparable within an allelic series); in the experiment with NKX2-6 [13], 9.4 upbm affinity estimate (log intensity, higher = more binding, comparable within an allelic series); with CRX [2], 8.15 upbm affinity estimate (log intensity, higher = more binding, comparable within an allelic series); in the experiment with NKX3-2 [14] it was 10.5 upbm affinity estimate (log intensity, higher = more binding, comparable within an allelic series); in the experiment with CRX [10], 8.22 upbm affinity estimate (log intensity, higher = more binding, comparable within an allelic series); with NKX3-2 [15], 10.5 upbm affinity estimate (log intensity, higher = more binding, comparable within an allelic series).

With CAGGGCGG, the binding signal was 8.46 upbm affinity estimate (log intensity, higher = more binding, comparable within an allelic series) with CRX [1]; 8.95 upbm affinity estimate (log intensity, higher = more binding, comparable within an allelic series) with HOXB6 [16]; 8.33 upbm affinity estimate (log intensity, higher = more binding, comparable within an allelic series) with CRX [2]; 8.31 upbm affinity estimate (log intensity, higher = more binding, comparable within an allelic series) in the experiment with CRX [10]; 8.83 upbm affinity estimate (log intensity, higher = more binding, comparable within an allelic series) in the experiment with HOXB6 [17].

Turning to AATGCTAA, the binding signal in the experiment with CRX [1] was 10.4 upbm affinity estimate (log intensity, higher = more binding, comparable within an allelic series); in the experiment with PAX4 [18] it was 10.9 upbm affinity estimate (log intensity, higher = more binding, comparable within an allelic series); with CRX [2], 10.3 upbm affinity estimate (log intensity, higher = more binding, comparable within an allelic series); with PAX4 [19] it was 10.1 upbm affinity estimate (log intensity, higher = more binding, comparable within an allelic series); in the experiment with PAX4 [20], 10.2 upbm affinity estimate (log intensity, higher = more binding, comparable within an allelic series); with PAX4 [21], 10.2 upbm affinity estimate (log intensity, higher = more binding, comparable within an allelic series).

Regarding ATTAATCC, the binding signal in the experiment with CRX [1] is 13.5 upbm affinity estimate (log intensity, higher = more binding, comparable within an allelic series); in the experiment with PAX4 [22] it was 11.6 upbm affinity estimate (log intensity, higher = more binding, comparable within an allelic series); with CRX [2] it was 13.6 upbm affinity estimate (log intensity, higher = more binding, comparable within an allelic series); with PITX2, 13.4 upbm affinity estimate (log intensity, higher = more binding, comparable within an allelic series); in the experiment with PAX4 [20], 10.9 upbm affinity estimate (log intensity, higher = more binding, comparable within an allelic series); with CRX [10], 13.5 upbm affinity estimate (log intensity, higher = more binding, comparable within an allelic series).

Turning to CACCACGC, the binding signal was 8.26 upbm affinity estimate (log intensity, higher = more binding, comparable within an allelic series) with CRX [1]; 9.44 upbm affinity estimate (log intensity, higher = more binding, comparable within an allelic series) in the experiment with PRRX1 [23]; 9.32 upbm affinity estimate (log intensity, higher = more binding, comparable within an allelic series) in the experiment with NKX2-6 [13]; 8.36 upbm affinity estimate (log intensity, higher = more binding, comparable within an allelic series) with CRX [2]; 6.3 upbm affinity estimate (log intensity, higher = more binding, comparable within an allelic series) in the experiment with ALX1 [4]; 9.32 upbm affinity estimate (log intensity, higher = more binding, comparable within an allelic series) with NKX2-6 [24]. The binding signal is 6.36 upbm affinity estimate (log intensity, higher = more binding, comparable within an allelic series) with ALX1 [5]; 6.81 upbm affinity estimate (log intensity, higher = more binding, comparable within an allelic series) with PROP1 [25]; 6.8 upbm affinity estimate (log intensity, higher = more binding, comparable within an allelic series) with PROP1 [26]; 7.04 upbm affinity estimate (log intensity, higher = more binding, comparable within an allelic series) with VAX1 [7]; 9.49 upbm affinity estimate (log intensity, higher = more binding, comparable within an allelic series) with NKX2-6 [27]; 6.67 upbm affinity estimate (log intensity, higher = more binding, comparable within an allelic series) with PROP1 [28]. Also, the binding signal in the experiment with VAX1 [9] is 7.3 upbm affinity estimate (log intensity, higher = more binding, comparable within an allelic series); in the experiment with CRX [10] it was 8.34 upbm affinity estimate (log intensity, higher = more binding, comparable within an allelic series); with ALX1 [11] it was 6.37 upbm affinity estimate (log intensity, higher = more binding, comparable within an allelic series); with PRRX1 [29] it was 9.04 upbm affinity estimate (log intensity, higher = more binding, comparable within an allelic series); with VAX1 [12], 7.04 upbm affinity estimate (log intensity, higher = more binding, comparable within an allelic series).

Regarding CACCGGAG, the binding signal with CRX [1] was 8.14 upbm affinity estimate (log intensity, higher = more binding, comparable within an allelic series); with ALX4 [30], 8.15 upbm affinity estimate (log intensity, higher = more binding, comparable within an allelic series); with ALX4 [31], 8.15 upbm affinity estimate (log intensity, higher = more binding, comparable within an allelic series); in the experiment with CRX [2], 8.3 upbm affinity estimate (log intensity, higher = more binding, comparable within an allelic series); with CRX [10], 8.27 upbm affinity estimate (log intensity, higher = more binding, comparable within an allelic series).

In the case of GGTTAAAC, the binding signal is 10.2 upbm affinity estimate (log intensity, higher = more binding, comparable within an allelic series) with CRX [1] and 9.96 upbm affinity estimate (log intensity, higher = more binding, comparable within an allelic series) with CRX [2].

Take GTGATTAA: the binding signal in the experiment with CRX [1] was 12.3 upbm affinity estimate (log intensity, higher = more binding, comparable within an allelic series); with VENTX, 11.5 upbm affinity estimate (log intensity, higher = more binding, comparable within an allelic series); with HOXA2 [32], 12.7 upbm affinity estimate (log intensity, higher = more binding, comparable within an allelic series); in the experiment with CRX [2] it was 12.2 upbm affinity estimate (log intensity, higher = more binding, comparable within an allelic series); with HOXA2 [33], 13.2 upbm affinity estimate (log intensity, higher = more binding, comparable within an allelic series); in the experiment with CRX [10] it was 11.7 upbm affinity estimate (log intensity, higher = more binding, comparable within an allelic series).

ACTTTATC: the binding signal is 10.6 upbm affinity estimate (log intensity, higher = more binding, comparable within an allelic series) in the experiment with CRX [1] and 10.4 upbm affinity estimate (log intensity, higher = more binding, comparable within an allelic series) in the experiment with CRX [2].

With CCGGTCCC, the binding signal in the experiment with CRX [1] was 8.46 upbm affinity estimate (log intensity, higher = more binding, comparable within an allelic series); with PAX4 [22] it was 9.29 upbm affinity estimate (log intensity, higher = more binding, comparable within an allelic series); with PAX4 [18] it was 9.34 upbm affinity estimate (log intensity, higher = more binding, comparable within an allelic series); with CRX [2] it was 8.54 upbm affinity estimate (log intensity, higher = more binding, comparable within an allelic series); with NKX2-6 [24], 9.32 upbm affinity estimate (log intensity, higher = more binding, comparable within an allelic series); with PAX4 [34], 9.4 upbm affinity estimate (log intensity, higher = more binding, comparable within an allelic series). Moreover, the binding signal with PAX4 [19] is 9.28 upbm affinity estimate (log intensity, higher = more binding, comparable within an allelic series); with PAX4 [20], 9.27 upbm affinity estimate (log intensity, higher = more binding, comparable within an allelic series); with NKX2-6 [27], 9.15 upbm affinity estimate (log intensity, higher = more binding, comparable within an allelic series); with PAX4 [21], 9.3 upbm affinity estimate (log intensity, higher = more binding, comparable within an allelic series); in the experiment with CRX [10], 8.54 upbm affinity estimate (log intensity, higher = more binding, comparable within an allelic series).
